Data as given in PubChem BioAssay (EPA / NIEHS).
Records with an inconclusive call do not appear. Calls of active or inactive are those of the source. The calls were made as follows: active = hit-call score of the fitted dose curve at least 0.9, where 1 is the maximum; inconclusive = response in the unintended direction; inactive = score below 0.9.

Assay: ATG_XTT_Cytotoxicity: Cytotoxicity Assessment in the Attagene TRANS-FACTORIAL HepG2 Assay (AID 2283584);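 as to AC50: cells exposed to compound for 24 h before reading; active means loss of viability signal versus DMSO baseline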
Protocol: ATG_XTT_Cytotoxicity is a cell-based, single-readout assay that uses HepG2, a human liver cell line, with measurements taken at 24 hours after chemical dosing in a 24-well plate.ATG_XTT_Cytotoxicity is one of one assay component(s) measured or calculated from the ATG_XTT_Cytotoxicity assay. It is designed to make measurements of cell number, a form of viability reporter, as detected with […] signals by XTT cytotoxicity assay technology.Data from the assay component ATG_XTT_Cytotoxicity was analyzed into 1 assay endpoint. This assay endpoint, ATG_XTT_Cytotoxicity, was analyzed in the positive analysis fitting direction relative to DMSO as the negative control and baseline of activity. Using a type of viability reporter, loss-of-signal activity can be used to understand changes in the viability. Furthermore, this assay endpoint can be referred to as a primary readout, because the performed assay has only produced 1 assay endpoint. To generalize the intended target to other relatable targets, this assay endpoint is annotated to the cell cycle intended target family, where the subfamily is cytotoxicity.
Human liver HepG2 cells are transiently transfected with multiple reporter transcription units (MRTUs) in 6-well plates using FuGene 6 reagent (Roche; 3 ml FuGene/1 mg DNA). The MRTU constructs are regulated by a cis-regulating element (promoter). […] A major difference between the CIS and TRANS system is that in CIS activities of endogenous TFs are measured, whereas the TRANS assay evaluates changes in activities of exogenous, chimeric NR-Gal4 proteins. […] At the end of 24 hour incubation, total RNA was isolated using TriZol reagent (Invitrogen). The isolated RNA is then reverse-transcribed using oligo(dT) primer and Mo-MLV reverse transcriptase (Invitrogen) with DNAse I (Ambion) treatment for 30 min. The one-tenth of the produced cDNA was amplified by PCR using Taq DNA polymerase (Invitrogen) and two reporter sequence-specific primers. The PCR products were fluorescently labeled by primer extension with 6-arboxyfluorescein (6-FAM) 5'-labeled reporter sequence-specific primer (2 min at 95 C, 20 s at 68 C and 10 min at 72 C) and these products were digested with 5U of HpaI (New England Biolabs) for 2h at 37 C. The fragments were purified using Qiaquick PCR columns (Qiagen), analyzed on an ABI 3130xL genetic analyzer (Applied Biosystems) with peak positions identified by using a set of X-rhodamine (ROX)-labeled MapMarker1000 molecular weight standards (BioVentures). The raw capillary electrophoresis data was processed using Attagraph software (Attagene).

**Q.** For `C=C(C)C(=O)OCCOC(=O)CC(C)=O`, which outcome is on record?
**A.** The outcome was “inactive”.

**Q.** For `CCCC(=O)OCCC(C)CCC=C(C)C` (stereo not given), which outcome is on record?
**A.** Its outcome is “inactive”.

**Q.** For `c1cc(C(c2ccc(OCC3CO3)cc2)c2ccc(OCC3CO3)cc2)ccc1OCC1CO1` (stereo not given), which outcome is on record?
**A.** Its outcome is “inactive”.

**Q.** Which outcome does the source give for `O=C(O)CN(CCN(CC(=O)O)CC(=O)O)CCN(CC(=O)O)CC(=O)O` here?
**A.** The outcome was “inactive”.

**Q.** With `CCc1ccc(C=O)cc1` as the molecule, how does the outcome read?
**A.** The outcome was “inactive”.

**Q.** Which outcome does the source give for `Cc1ccc2sc3cccc(C)c3c2c1` here?
**A.** Its outcome is “inactive”.

**Q.** With `Clc1cccc(Cl)n1` as the molecule, how does the outcome read?
**A.** The outcome was “inactive”.

**Q.** For `COc1ccc(NC(=O)CC(C)=O)cc1`, which outcome is on record?
**A.** Its outcome is “inactive”.

**Q.** With `C=O` as the molecule, how does the outcome read?
**A.** The outcome was “inactive”.

**Q.** With `O=C(O)c1cccc(C(F)(F)F)c1` as the molecule, how does the outcome read?
**A.** The outcome was “inactive”.

**Q.** For `CO[Si](CCCn1c(=O)n(CCC[Si](OC)(OC)OC)c(=O)n(CCC[Si](OC)(OC)OC)c1=O)(OC)OC`, which outcome is on record?
**A.** The outcome was “inactive”.

**Q.** Which outcome does the source give for `CC(C)C1CCC(O)CC1` (stereo not given) here?
**A.** The outcome was “inactive”.

**Q.** For `C[C@H]1C[C@H]2[C@@H]3CCC4=CC(=O)C=C[C@]4(C)[C@@]3(F)[C@@H](O)C[C@]2(C)[C@@]1(O)C(=O)COP(=O)(O)O`, which outcome is on record?
**A.** The outcome was “inactive”.

**Q.** For `CC(CCO)CCc1ccccc1` (stereo not given), which outcome is on record?
**A.** Its outcome is “inactive”.

**Q.** With `Fc1c(F)c(F)c(Br)c(F)c1F` as the molecule, how does the outcome read?
**A.** The outcome was “inactive”.

**Q.** Which outcome does the source give for `NCCNCCN` here?
**A.** Its outcome is “inactive”.

**Q.** Which outcome does the source give for `CCCCOCCOCCSC#N` here?
**A.** The outcome was “inactive”.

**Q.** For `CC(CCO)CCCC(C)(C)O` (stereo not given), which outcome is on record?
**A.** The outcome was “inactive”.

**Q.** For `CNCCCC12CCC(c3ccccc31)c1ccccc12`, which outcome is on record?
**A.** Its outcome is “inactive”.

**Q.** Which outcome does the source give for `C=CC(=O)NCOCC(C)C` here?
**A.** Its outcome is “inactive”.

**Q.** For `COCCOCCOCCOCCOCCO`, which outcome is on record?
**A.** Its outcome is “inactive”.

**Q.** Which outcome does the source give for `Nc1cc(Cl)c(O)c(Cl)c1` here?
**A.** Its outcome is “inactive”.

**Q.** Which outcome does the source give for `O=C(O)Cc1cccc2ccccc12` here?
**A.** The outcome was “inactive”.

**Q.** With `N#Cc1nc(Cl)c(Cl)c(Cl)c1Cl` as the molecule, how does the AC50 read?
**A.** Its AC50 is 56.8 µM (active).

**Q.** Which outcome does the source give for `CCCCCCCCCC=O` here?
**A.** The outcome was “inactive”.

**Q.** For `CC1=CCC(O)(C(C)C)CC1` (stereo not given), which outcome is on record?
**A.** The outcome was “inactive”.

**Q.** For `CC(C)CCCCCCCOC(=O)c1ccc(C(=O)OCCCCCCCC(C)C)c(C(=O)OCCCCCCCC(C)C)c1`, which outcome is on record?
**A.** The outcome was “inactive”.

**Q.** Which outcome does the source give for `C=C(C)C(=O)Nc1ccc(Cl)c(Cl)c1` here?
**A.** Its outcome is “inactive”.

**Q.** For `C=CC(=O)OCCn1c(=O)n(CCOC(=O)C=C)c(=O)n(CCOC(=O)C=C)c1=O`, which AC50 is on record?
**A.** The AC50 was 71 µM (active).

**Q.** For `CCN(CC)c1ccc2c(-c3ccccc3C(=O)O)c3ccc(=[N+](CC)CC)cc-3oc2c1`, which outcome is on record?
**A.** The outcome was “inactive”.

**Q.** Which outcome does the source give for `Cc1ccc(C(=O)O)o1` here?
**A.** The outcome was “inactive”.

**Q.** For `CC(=O)Nc1ccc(C)cc1C`, which outcome is on record?
**A.** Its outcome is “inactive”.

**Q.** With `CC(=O)C(C)=O` as the molecule, how does the outcome read?
**A.** The outcome was “inactive”.

**Q.** For `Clc1ccc2c(c1)C(N1CCNCC1)=Nc1ccccc1O2`, which AC50 is on record?
**A.** The AC50 was 41.8 µM (active).

**Q.** For `C=CCOc1nc(OCC=C)nc(OCC=C)n1`, which outcome is on record?
**A.** The outcome was “inactive”.

**Q.** With `O=c1oc(=O)c2cc3c(=O)oc(=O)c3cc12` as the molecule, how does the outcome read?
**A.** Its outcome is “inactive”.

**Q.** With `O=C(O)c1cccc([N+](=O)[O-])c1` as the molecule, how does the outcome read?
**A.** Its outcome is “inactive”.

**Q.** Which outcome does the source give for `O=C1NC(=O)c2ccccc21` here?
**A.** Its outcome is “inactive”.

**Q.** Which outcome does the source give for `COc1cc(C=O)ccc1OC(=O)C(C)C` here?
**A.** The outcome was “inactive”.

**Q.** For `CC(C)(C)c1n[nH]c(=S)n(N)c1=O`, which outcome is on record?
**A.** Its outcome is “inactive”.
